# Reference: PubChem BioAssay (EPA / NIEHS)
# Results filed as inconclusive are left out. Calls of active or inactive are those of the source. Rule for the calls, unless noted: active = hit-call score of the fitted dose curve at least 0.9, where 1 is the maximum; inactive = score below 0.9.
# Legend:
# [1] = target: Glucocorticoid receptor (Homo sapiens) (UniProt P04150); test: ATG_GR_TRANS: Attagene TRANS-FACTORIAL HepG2 Assay for human Glucocorticoid Receptor (GR) (AID 2282978; active = hit-call score of the fitted dose curve at least 0.9, where 1 is the maximum;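 note: activators score as hits since higher reporter transcript over DMSO is fitted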); settings: HepG2 Attagene TRANS GR reporter, mRNA transcription
# Method in brief: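 HepG2 cells transiently transfected with multiplexed reporter units in which chimeric NR-GAL4 proteins drive GAL4-UAS reporters; 24 h compound exposure. Reporter mRNA measured by RT-PCR, 6-FAM labelling, HpaI digestion and capillary electrophoresis; gain-of-signal fitted versus DMSO.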
# [2] = target: Bile acid receptor (Homo sapiens) (UniProt Q96RI1); test: ATG_FXR_TRANS: Attagene TRANS-FACTORIAL HepG2 Assay for Farnesoid X Receptor (FXR) (AID 2282979; active = hit-call score of the fitted dose curve at least 0.9, where 1 is the maximum;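 note: hits raise reporter mRNA above DMSO so AC50 marks FXR activation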); settings: HepG2 Attagene TRANS FXR-GAL4 reporter transcription
# Method in brief: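 After 24 h chemical treatment of transfected HepG2 cells, GAL4-UAS reporter transcripts driven by an exogenous FXR-GAL4 fusion were measured by RT-PCR and capillary electrophoresis. Increases over DMSO were fitted.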
# [3] = target: Oxysterols receptor LXR-alpha (Homo sapiens) (UniProt Q13133); test: ATG_LXRa_TRANS: Attagene TRANS-FACTORIAL HepG2 Assay for human Liver X Receptor alpha (LXRa) (AID 2282980; active = hit-call score of the fitted dose curve at least 0.9, where 1 is the maximum); settings: HepG2 Attagene TRANS reporter, LXRa transactivation
# Method in brief: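 In this multiplexed TRANS system, compounds act on HepG2 cells carrying GAL4-UAS reporter units and a receptor-GAL4 fusion for 24 h. Induced reporter RNA is amplified, fluorescently labelled and sized by capillary electrophoresis, with DMSO as baseline.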
# [4] = ATG_M_06_TRANS: Attagene TRANS-FACTORIAL HepG2 Assay for M06 Transcription Factor (Internal Marker) (AID 2282983; active = hit-call score of the fitted dose curve at least 0.9, where 1 is the maximum); settings: HepG2 Attagene TRANS M06 internal marker reporter
# Method in brief: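 Multi-reporter-transfected HepG2, 24 h treatment; reporter transcripts quantified via RT-PCR, primer-extension labelling and CE. DMSO-normalized gain-of-signal fit.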
# [5] = ATG_M_32_TRANS: Attagene TRANS-FACTORIAL HepG2 Assay for M32 Transcription Factor (Internal Marker) (AID 2282984; active = hit-call score of the fitted dose curve at least 0.9, where 1 is the maximum;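 note: transcript level of a background control reporter unit measured by RT-PCR and capillary electrophoresis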); settings: HepG2 Attagene TRANS M32 internal marker reporter
# Method in brief: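 Internal background reporter in transfected HepG2: after 24 h chemical exposure, RNA reverse-transcribed, reporter cDNA amplified, fluorescently labelled and HpaI-cut, then sized by capillary electrophoresis. Gain of signal fitted against DMSO control.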
# [6] = target: Nuclear receptor subfamily 4 group A member 2 (Homo sapiens) (UniProt P43354); test: ATG_NURR1_TRANS: Attagene TRANS-FACTORIAL HepG2 Assay for human Nuclear Receptor Related Protein 1 (NURR1) (AID 2282985; active = hit-call score of the fitted dose curve at least 0.9, where 1 is the maximum); settings: HepG2 Attagene TRANS reporter, mRNA readout
# Method in brief: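 Reporter transcript induction, measured by RT-PCR with fluorescent labelling, HpaI digestion and capillary electrophoresis, after 24 hr dosing of human HepG2 cells transiently expressing an exogenous NR-Gal4 fusion with GAL4-UAS-driven reporters; DMSO as baseline.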
# [7] = target: Transcriptional activator Myb (Homo sapiens) (UniProt P10242); test: ATG_Myb_CIS: Attagene CIS-FACTORIAL HepG2 Assay for human Myeloblastosis (Myb) Proto-Oncogene Transcription Factor (AID 2282986); settings: HepG2 Attagene CIS-FACTORIAL Myb reporter transcription; actives raise or lower the signal
# Method in brief: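 HepG2 cells were transiently transfected with cis-regulated multiple reporter transcription units reflecting endogenous Myb activity, then exposed to compound for 24 hours. Reporter mRNA was measured by RT-PCR with capillary electrophoresis; bidirectional fitting versus DMSO baseline.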
# [8] = target: Nuclear respiratory factor 1 (Homo sapiens) (UniProt Q16656); test: ATG_NRF1_CIS: Attagene CIS-FACTORIAL HepG2 Assay for human Nuclear Respiratory Factor 1 (NRF1) Orphan Gene (AID 2282987); settings: HepG2 NRF1 cis-element reporter, Attagene multiplex; actives raise or lower the signal
# Method in brief: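 HepG2 cells transiently transfected with multiple reporter transcription units under cis-regulatory promoter control, so endogenous transcription-factor activity is read. After 24 h compound exposure, reporter mRNA quantified by RT-PCR, fluorescent labelling, HpaI digestion and capillary electrophoresis; bidirectional fitting versus DMSO.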
# [9] = ATG_NFI_CIS: Attagene CIS-FACTORIAL HepG2 Assay for human Nuclear Factor I (NFI) (AID 2282989); settings: HepG2 cis-regulatory reporter, NFI response element transcription; actives raise or lower the signal
# Method in brief: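 Reporter transcripts were measured by RT-PCR with fluorescent primer extension and capillary electrophoresis 24 h post-treatment. HepG2 cells carried transiently transfected cis-regulated reporter constructs reporting endogenous factor activity; gain or loss fitted against DMSO baseline.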
# [10] = target: Myc proto-oncogene protein (Homo sapiens) (UniProt P01106); test: ATG_Myc_CIS: Attagene CIS-FACTORIAL HepG2 Assay for human Myelocytomatosis (Myc) Proto-Oncogene Transcription Factor (AID 2282990); settings: HepG2, Attagene cis-reporter transcription factor activity; actives raise or lower the signal
# Method in brief: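 After 24 h chemical treatment of HepG2 cells carrying multiplexed cis-regulated reporter constructs, reporter transcripts quantified by RT-PCR and capillary electrophoresis of fluorescent fragments. Gain or loss fitted against DMSO baseline.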
# [11] = ATG_NF_kB_CIS: Attagene CIS-FACTORIAL HepG2 Assay for human Nuclear Factor Kappa B (NF-kB) (AID 2282991); settings: HepG2 Attagene cis-factorial NF-kB reporter mRNA; actives raise or lower the signal
# Method in brief: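 HepG2 cells transiently transfected with multiplexed cis-element reporter units measuring endogenous transcription factor activity; reporter mRNA read 24 h after dosing by RT-PCR, fluorescent labelling, HpaI digestion and capillary electrophoresis. Bidirectional fit against DMSO baseline.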
# [12] = ATG_NRF2_ARE_CIS: Attagene CIS-FACTORIAL HepG2 Assay for human Nuclear Factor Erythroid 2 Related Factor 2 (NFR2) response to Antioxidant Response Elements (ARE) (AID 2282992); settings: HepG2 Attagene ARE/NRF2 reporter, transcription factor activity; actives raise or lower the signal
# Method in brief: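 Endogenous transcription factor activity read out as reporter transcript levels (RT-PCR plus capillary electrophoresis, fluorescence) in transiently transfected HepG2 cells. Measured at 24 h after dosing; gain or loss of signal fitted versus DMSO.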
# [13] = ATG_Oct_MLP_CIS: Attagene CIS-FACTORIAL HepG2 Assay for human Octamer-Binding Transcription Factor (Oct) (AID 2282993); settings: HepG2 Attagene cis-factorial Oct reporter, mRNA; actives raise or lower the signal
# Method in brief: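 Readout is reporter transcript level from RT-PCR with fluorescent primer extension and capillary electrophoresis, fitted in both directions against DMSO. Transfected HepG2 reporter units report endogenous factor activity after 24 h dosing.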
# [14] = target: Cellular tumor antigen p53 (Homo sapiens) (UniProt P04637); test: ATG_p53_CIS: Attagene CIS-FACTORIAL HepG2 Assay for human p53 Transcription Factor (AID 2282994); settings: HepG2 p53 cis-element reporter, Attagene mRNA; actives raise or lower the signal
# Method in brief: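 Endogenous p53 activity read in transiently transfected HepG2 from a cis-element-driven reporter transcript after 24 h exposure. RNA reverse-transcribed, PCR-amplified, fluorescently labelled and sized by capillary electrophoresis; gain or loss fitted against DMSO baseline.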
# [15] = BSK_3C_TissueFactor: BioMAP Diversity Plus: 3C Assay for Tissue Factor Biomarker Activity (AID 2282997); settings: BioMAP 3C HUVEC, tissue factor biomarker readout; actives raise or lower the signal
# Method in brief: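 In this endothelial system, HUVEC are treated for 24 h and Tissue Factor is assessed by ELISA, normalised to DMSO.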
# [16] = BSK_3C_uPAR: BioMAP Diversity Plus: 3C Assay for Urokinase-type plasminogen activator receptor (uPAR) Biomarker Activity (AID 2282998); settings: BioMAP 3C HUVEC, uPAR biomarker ELISA; actives raise or lower the signal
# Method in brief: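 Cell-surface uPAR on HUVEC (3C system) read by ELISA at 24 h post-treatment, with DMSO as baseline and fitting in both directions. Parallel cultures stained with SRB to flag overt cytotoxicity.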
# [17] = BSK_3C_VCAM1: BioMAP Diversity Plus: 3C Assay for Vascular cell adhesion molecule 1 (VCAM1) Biomarker Activity (AID 2282999); settings: BioMAP 3C HUVEC, VCAM1 ELISA, cytokine-stimulated; actives raise or lower the signal
# Method in brief: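 Activity fitted in both directions relative to DMSO, with ELISA measurement of the surface marker on primary HUVEC (3C) at 24 h post-treatment; parallel SRB staining (0.1% SRB, TCA-fixed, 560 nm) flagged overt cytotoxicity.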
# [18] = target: Hepatocyte nuclear factor 4-alpha (Homo sapiens) (UniProt P41235); test: ATG_HNF4a_TRANS: Attagene TRANS-FACTORIAL HepG2 Assay for human Hepatocyte Nuclear Factor 4 alpha (HNF4a) (AID 2282982; active = hit-call score of the fitted dose curve at least 0.9, where 1 is the maximum); settings: HepG2 HNF4a transactivation reporter, mRNA readout
# Method in brief: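 Activity of an exogenous HNF4a–Gal4 fusion scored as induced GAL4-UAS reporter transcripts after 24 h chemical exposure of transfected human HepG2 cells. Read-out via RT-PCR with 6-FAM labelling and capillary electrophoresis; rise over DMSO baseline.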
# [19] = target: Oxysterols receptor LXR-beta (Homo sapiens) (UniProt P55055); test: ATG_LXRb_TRANS: Attagene TRANS-FACTORIAL HepG2 Assay for human Liver X Receptor beta (LXRb) (AID 2282981; active = hit-call score of the fitted dose curve at least 0.9, where 1 is the maximum); settings: HepG2 Attagene TRANS GAL4-LXRb reporter, mRNA
# Method in brief: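 After 24 h chemical treatment of transfected HepG2 cells carrying exogenous NR-Gal4 chimeras, reporter mRNA was quantified by fluorescent RT-PCR and capillary electrophoresis; activity taken as increase over DMSO controls.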
# Sequence of Myc proto-oncogene protein (Homo sapiens) (P01106 whole entry, looked up, the tested form may be a part): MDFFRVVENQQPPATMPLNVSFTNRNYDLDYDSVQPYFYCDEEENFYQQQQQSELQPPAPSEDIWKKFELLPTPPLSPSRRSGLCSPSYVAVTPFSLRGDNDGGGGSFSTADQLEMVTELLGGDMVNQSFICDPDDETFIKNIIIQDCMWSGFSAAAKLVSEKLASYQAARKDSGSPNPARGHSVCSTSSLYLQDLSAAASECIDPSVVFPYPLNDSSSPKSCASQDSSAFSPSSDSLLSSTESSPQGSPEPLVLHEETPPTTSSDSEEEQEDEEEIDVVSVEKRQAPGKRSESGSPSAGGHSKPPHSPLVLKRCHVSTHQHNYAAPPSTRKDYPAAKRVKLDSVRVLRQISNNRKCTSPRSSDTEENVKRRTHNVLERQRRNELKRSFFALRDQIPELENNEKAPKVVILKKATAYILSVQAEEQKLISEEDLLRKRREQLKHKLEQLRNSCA
# Sequence of Nuclear respiratory factor 1 (Homo sapiens) (Q16656 whole entry, looked up): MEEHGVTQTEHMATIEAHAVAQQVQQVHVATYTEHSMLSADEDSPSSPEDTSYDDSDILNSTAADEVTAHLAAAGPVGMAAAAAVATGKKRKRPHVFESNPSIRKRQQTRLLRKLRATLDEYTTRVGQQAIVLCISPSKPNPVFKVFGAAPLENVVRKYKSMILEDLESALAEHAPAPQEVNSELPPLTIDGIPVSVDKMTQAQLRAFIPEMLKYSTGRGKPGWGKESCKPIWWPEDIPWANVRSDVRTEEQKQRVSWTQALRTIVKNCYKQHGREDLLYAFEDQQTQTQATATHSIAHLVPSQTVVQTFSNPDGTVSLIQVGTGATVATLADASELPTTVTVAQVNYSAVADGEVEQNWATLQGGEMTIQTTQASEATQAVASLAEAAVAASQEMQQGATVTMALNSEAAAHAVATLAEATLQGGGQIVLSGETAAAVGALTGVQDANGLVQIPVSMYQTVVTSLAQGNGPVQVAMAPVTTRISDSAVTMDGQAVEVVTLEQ
# Sequence of Glucocorticoid receptor (Homo sapiens) (P04150 whole entry, looked up, the tested form may be a part): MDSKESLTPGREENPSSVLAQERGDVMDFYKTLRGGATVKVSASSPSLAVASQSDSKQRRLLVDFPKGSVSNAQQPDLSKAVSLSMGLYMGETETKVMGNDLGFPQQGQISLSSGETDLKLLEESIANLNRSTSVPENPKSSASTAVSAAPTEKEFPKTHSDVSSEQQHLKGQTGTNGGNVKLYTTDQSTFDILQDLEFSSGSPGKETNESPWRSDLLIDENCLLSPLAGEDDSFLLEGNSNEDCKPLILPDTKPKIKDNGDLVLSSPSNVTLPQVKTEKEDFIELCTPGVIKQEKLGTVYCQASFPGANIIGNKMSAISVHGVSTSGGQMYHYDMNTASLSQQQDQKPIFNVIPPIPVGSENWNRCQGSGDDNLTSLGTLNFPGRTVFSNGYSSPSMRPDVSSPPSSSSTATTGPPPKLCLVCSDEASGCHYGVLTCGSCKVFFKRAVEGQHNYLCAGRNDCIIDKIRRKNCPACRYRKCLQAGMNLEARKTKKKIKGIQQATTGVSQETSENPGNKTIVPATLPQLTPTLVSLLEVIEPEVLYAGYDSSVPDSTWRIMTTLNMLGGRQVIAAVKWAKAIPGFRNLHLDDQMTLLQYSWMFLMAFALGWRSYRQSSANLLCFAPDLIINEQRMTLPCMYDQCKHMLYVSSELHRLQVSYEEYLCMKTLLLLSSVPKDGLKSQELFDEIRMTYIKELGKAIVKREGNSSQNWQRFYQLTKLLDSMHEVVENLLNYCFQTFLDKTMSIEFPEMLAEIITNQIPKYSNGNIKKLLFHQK
# Sequence of Cellular tumor antigen p53 (Homo sapiens) (P04637 whole entry, looked up): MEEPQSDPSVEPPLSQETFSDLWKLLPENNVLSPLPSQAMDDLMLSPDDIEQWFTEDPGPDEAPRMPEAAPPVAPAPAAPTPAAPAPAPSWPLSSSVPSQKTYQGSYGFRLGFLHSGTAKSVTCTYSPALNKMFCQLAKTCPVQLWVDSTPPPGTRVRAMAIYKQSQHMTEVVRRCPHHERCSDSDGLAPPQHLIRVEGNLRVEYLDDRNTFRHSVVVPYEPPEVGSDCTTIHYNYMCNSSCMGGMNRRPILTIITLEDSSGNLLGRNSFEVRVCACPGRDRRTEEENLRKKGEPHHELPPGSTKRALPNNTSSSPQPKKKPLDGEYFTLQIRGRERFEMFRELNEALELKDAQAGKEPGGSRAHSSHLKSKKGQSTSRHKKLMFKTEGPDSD
# Sequence of Nuclear receptor subfamily 4 group A member 2 (Homo sapiens) (P43354 whole entry, looked up, the tested form may be a part): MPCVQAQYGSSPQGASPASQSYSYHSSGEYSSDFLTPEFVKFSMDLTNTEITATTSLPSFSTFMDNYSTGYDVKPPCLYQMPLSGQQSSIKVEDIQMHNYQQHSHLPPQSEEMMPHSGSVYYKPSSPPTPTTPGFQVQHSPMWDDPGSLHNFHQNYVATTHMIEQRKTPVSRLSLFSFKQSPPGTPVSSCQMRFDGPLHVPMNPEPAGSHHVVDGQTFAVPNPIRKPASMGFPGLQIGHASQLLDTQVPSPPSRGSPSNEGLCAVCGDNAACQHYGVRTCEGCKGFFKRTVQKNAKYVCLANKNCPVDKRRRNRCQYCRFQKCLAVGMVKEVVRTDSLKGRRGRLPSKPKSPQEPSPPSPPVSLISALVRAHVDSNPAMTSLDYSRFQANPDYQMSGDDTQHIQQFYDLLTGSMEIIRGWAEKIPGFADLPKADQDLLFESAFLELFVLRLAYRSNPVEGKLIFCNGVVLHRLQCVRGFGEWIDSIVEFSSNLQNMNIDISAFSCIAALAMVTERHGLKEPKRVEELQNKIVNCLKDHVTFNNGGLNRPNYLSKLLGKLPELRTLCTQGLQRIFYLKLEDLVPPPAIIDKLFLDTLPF
# Sequence of Transcriptional activator Myb (Homo sapiens) (P10242 whole entry, looked up): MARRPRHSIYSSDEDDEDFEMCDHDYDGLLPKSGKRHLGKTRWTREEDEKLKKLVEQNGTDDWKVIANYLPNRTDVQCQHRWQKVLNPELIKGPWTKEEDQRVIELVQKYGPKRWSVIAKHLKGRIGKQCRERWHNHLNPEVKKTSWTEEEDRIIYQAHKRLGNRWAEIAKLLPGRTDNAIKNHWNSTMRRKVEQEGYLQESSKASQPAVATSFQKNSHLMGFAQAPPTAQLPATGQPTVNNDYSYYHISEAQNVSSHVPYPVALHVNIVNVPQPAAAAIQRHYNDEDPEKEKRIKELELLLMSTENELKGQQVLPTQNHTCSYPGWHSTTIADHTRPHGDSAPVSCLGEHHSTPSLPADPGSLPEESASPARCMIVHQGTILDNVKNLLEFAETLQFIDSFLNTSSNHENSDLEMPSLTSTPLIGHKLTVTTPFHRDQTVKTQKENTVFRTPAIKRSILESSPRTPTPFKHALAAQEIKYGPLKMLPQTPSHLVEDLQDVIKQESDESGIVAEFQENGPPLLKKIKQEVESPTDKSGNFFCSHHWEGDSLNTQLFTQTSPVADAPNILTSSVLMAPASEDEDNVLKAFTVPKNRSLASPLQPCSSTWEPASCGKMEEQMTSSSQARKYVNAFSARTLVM
# Sequence of Bile acid receptor (Homo sapiens) (Q96RI1 whole entry, looked up, the tested form may be a part): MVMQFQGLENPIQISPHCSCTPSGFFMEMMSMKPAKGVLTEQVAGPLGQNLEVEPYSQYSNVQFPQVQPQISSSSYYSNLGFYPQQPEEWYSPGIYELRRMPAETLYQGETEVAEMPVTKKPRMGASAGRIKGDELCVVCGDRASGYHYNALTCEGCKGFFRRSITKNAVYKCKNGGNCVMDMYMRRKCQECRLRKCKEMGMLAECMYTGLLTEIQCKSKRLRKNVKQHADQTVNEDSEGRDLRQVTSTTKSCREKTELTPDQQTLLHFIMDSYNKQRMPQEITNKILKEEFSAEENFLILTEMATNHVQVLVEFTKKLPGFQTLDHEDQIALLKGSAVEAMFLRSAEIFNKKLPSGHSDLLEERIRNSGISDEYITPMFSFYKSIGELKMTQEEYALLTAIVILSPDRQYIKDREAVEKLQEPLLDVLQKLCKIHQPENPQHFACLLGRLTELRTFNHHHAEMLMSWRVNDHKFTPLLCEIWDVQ
# Sequence of Hepatocyte nuclear factor 4-alpha (Homo sapiens) (P41235 whole entry, looked up, the tested form may be a part): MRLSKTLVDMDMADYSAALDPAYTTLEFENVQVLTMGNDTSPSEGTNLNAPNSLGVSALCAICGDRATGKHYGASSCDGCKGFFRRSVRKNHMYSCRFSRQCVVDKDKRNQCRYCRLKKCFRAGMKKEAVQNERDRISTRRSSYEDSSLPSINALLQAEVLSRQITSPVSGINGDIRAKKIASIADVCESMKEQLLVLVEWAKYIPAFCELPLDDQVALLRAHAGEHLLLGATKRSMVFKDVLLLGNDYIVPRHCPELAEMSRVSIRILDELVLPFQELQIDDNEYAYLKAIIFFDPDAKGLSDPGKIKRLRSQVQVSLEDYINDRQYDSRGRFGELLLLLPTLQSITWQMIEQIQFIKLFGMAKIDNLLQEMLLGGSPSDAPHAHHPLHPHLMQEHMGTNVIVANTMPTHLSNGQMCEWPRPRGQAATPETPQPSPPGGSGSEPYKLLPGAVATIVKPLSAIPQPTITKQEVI
# Sequence of Oxysterols receptor LXR-beta (Homo sapiens) (P55055 whole entry, looked up, the tested form may be a part): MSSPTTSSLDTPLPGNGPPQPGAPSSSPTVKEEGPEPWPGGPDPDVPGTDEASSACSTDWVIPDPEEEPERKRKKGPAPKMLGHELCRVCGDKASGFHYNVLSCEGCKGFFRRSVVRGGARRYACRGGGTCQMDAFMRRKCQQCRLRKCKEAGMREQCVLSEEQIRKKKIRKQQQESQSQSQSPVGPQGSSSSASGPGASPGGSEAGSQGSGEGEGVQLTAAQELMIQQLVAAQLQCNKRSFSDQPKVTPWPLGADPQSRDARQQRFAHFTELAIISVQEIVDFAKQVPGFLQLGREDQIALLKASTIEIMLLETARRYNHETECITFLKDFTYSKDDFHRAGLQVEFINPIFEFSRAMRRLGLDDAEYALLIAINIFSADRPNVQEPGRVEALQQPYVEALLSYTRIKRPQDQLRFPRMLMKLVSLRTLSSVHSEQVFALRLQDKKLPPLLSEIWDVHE
compound,measurement,setting,value
NC(=O)C(F)(F)C(F)(F)C(F)(F)C(F)(F)C(F)(F)C(F)(F)C(F)(F)F,outcome,[1],inactive
same,outcome,[2],inactive
same,outcome,[3],inactive
same,outcome,[4],inactive
same,outcome,[5],inactive
same,outcome,[6],inactive
same,outcome,[7],inactive
same,outcome,[8],inactive
same,outcome,[9],inactive
same,outcome,[10],inactive
same,outcome,[11],inactive
same,outcome,[12],inactive
same,outcome,[13],inactive
same,outcome,[14],inactive
same,outcome,[15],inactive
same,outcome,[16],inactive
same,outcome,[17],inactive
OCCCc1cccnc1,outcome,[1],inactive
same,outcome,[2],inactive
same,outcome,[18],inactive
same,outcome,[4],inactive
same,outcome,[5],inactive
same,outcome,[6],inactive
same,outcome,[7],inactive
same,outcome,[8],inactive
same,outcome,[9],inactive
same,outcome,[10],inactive
same,outcome,[11],inactive
same,outcome,[12],inactive
same,outcome,[13],inactive
same,outcome,[14],inactive
Cc1cc(O)c(C(C)(C)C)cc1C(C)(C)C,outcome,[1],inactive
same,outcome,[2],inactive
same,AC50,[19],4.8 µM (active)
same,outcome,[4],inactive
same,outcome,[5],inactive
same,AC50,[6],5.29 µM (active)
same,outcome,[7],inactive
same,outcome,[8],inactive
same,outcome,[9],inactive
same,outcome,[10],inactive
same,outcome,[11],inactive
same,AC50,[12],11.1 µM (active)
same,outcome,[13],inactive
same,outcome,[14],inactive
same,AC50,[15],3.4 µM (active)
same,AC50,[16],3.82 µM (active)
same,AC50,[17],4.42 µM (active)
CCCC(=O)OCC(COC(=O)CCC)OC(=O)CCC,outcome,[1],inactive
same,outcome,[2],inactive
same,outcome,[18],inactive
same,outcome,[4],inactive
same,outcome,[6],inactive
same,outcome,[7],inactive
same,outcome,[8],inactive
same,outcome,[9],inactive
same,outcome,[10],inactive
same,AC50,[11],44.7 µM (active)
same,outcome,[12],inactive
same,outcome,[13],inactive
same,AC50,[14],89.1 µM (active)
C[Si](C)O[Si](C)C,outcome,[1],inactive
same,outcome,[2],inactive
same,outcome,[3],inactive
same,outcome,[19],inactive
same,outcome,[7],inactive
same,outcome,[8],inactive
same,outcome,[9],inactive
same,outcome,[10],inactive
same,outcome,[11],inactive
same,outcome,[12],inactive
same,outcome,[13],inactive
same,outcome,[14],inactive
